Test results from PubChem BioAssay AID1159580 (chemical genetic matrix, 2015).
The whole screen tested about 5,500 compounds, of which about 2,000 (36%) were called active. Inconclusive results (about 18%) are left out. No stated cut-off is given here; in the data, active means normalized growth mostly below about 0.91 (no sharp cut-off); inconclusive means no clear call, values can overlap the other calls; inactive means mostly above about 0.92. The list shows a part of the results.

Experiment: chemical genetic growth profiling, strain panel (AID 1159580);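 further: tested at 20 µM; growth read once vehicle control cultures reached saturation at 30 °C; 1 = growth at the plate median or of vehicle wells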
Details: growth OD
[1] = S. cerevisiae deletion strains, locus YAL013W, strain DEP1, stronger effect = lower value
[2] = S. cerevisiae deletion strains, locus YBR229C, strain ROT2, stronger effect = lower value
[3] = S. cerevisiae deletion strains, locus YDL101C, strain DUN1, stronger effect = lower value
[4] = S. cerevisiae deletion strains, locus YDL134C, strain PPH21, stronger effect = lower value
[5] = S. cerevisiae deletion strains, locus YDR150W, strain NUM1, stronger effect = lower value
[6] = S. cerevisiae deletion strains, locus YEL061C, strain CIN8, stronger effect = lower value
[7] = S. cerevisiae deletion strains, locus YGR078C, strain PAC10, stronger effect = lower value
[8] = S. cerevisiae deletion strains, locus YHR030C, strain SLT2, stronger effect = lower value
[9] = S. cerevisiae deletion strains, locus YHR087W, strain rtc3, stronger effect = lower value
[10] = S. cerevisiae deletion strains, locus YJR043C, strain POL32, stronger effect = lower value
[11] = S. cerevisiae deletion strains, locus YJR075W, strain HOC1, stronger effect = lower value
[12] = S. cerevisiae deletion strains, locus YKL190W, strain CNB1, stronger effect = lower value
[13] = S. cerevisiae deletion strains, locus YLR039C, strain RIC1, stronger effect = lower value
[14] = S. cerevisiae deletion strains, locus YLR058C, strain SHM2 (second series), stronger effect = lower value
[15] = S. cerevisiae deletion strains, locus YLR085C, strain ARP6, stronger effect = lower value
[16] = S. cerevisiae deletion strains, locus YLR262C, strain YPT6, stronger effect = lower value
[17] = S. cerevisiae deletion strains, locus YML094W, strain GIM5, stronger effect = lower value
[18] = S. cerevisiae deletion strains, locus YMR219W, strain ESC1, stronger effect = lower value
[19] = S. cerevisiae deletion strains, locus YMR263W, strain SAP30, stronger effect = lower value
[20] = S. cerevisiae deletion strains, locus YMR307W, strain GAS1, stronger effect = lower value
[21] = S. cerevisiae deletion strains, locus YNL153C, strain GIM3, stronger effect = lower value
[22] = S. cerevisiae deletion strains, locus YNL298W, strain CLA4 (second series), stronger effect = lower value
[23] = S. cerevisiae deletion strains, locus YNL322C, strain KRE1, stronger effect = lower value
[24] = S. cerevisiae deletion strains, locus YNR030W, strain Alg12, stronger effect = lower value
[25] = S. cerevisiae deletion strains, locus YPL055C, strain LGE1, stronger effect = lower value
[26] = S. cerevisiae deletion strains, locus YPL241C, strain CIN2, stronger effect = lower value
[27] = S. cerevisiae deletion strains, locus YPR135W, strain CTF4, stronger effect = lower value

Measured: normalized growth

CC(=O)C1C(=O)CC(c2ccc(Cl)cc2)CC1=O (stereo not drawn)
active: [1] 0.342 | [2] 0.454 | [3] 0.425 | [4] 0.854 | [5] 0.489 | [6] 0.867 | [7] 0.463 | [8] 0.199 | [9] 0.541 | [10] 0.585 | [11] 0.444 | [12] 0.848 | [13] 0.218 | [14] 0.761 | [15] 0.529 | [16] 0.219 | [18] 0.562 | [19] 0.268 | [20] 0.218 | [21] 0.512 | [23] 0.796 | [24] 0.855 | [25] 0.211 | [26] 0.845
inactive: [17] 0.901 | [22] 0.849 | S. cerevisiae deletion strains, locus YOL006C, strain TOP1, stronger effect = lower value 0.774 | [27] 0.718

O=C1C=C(Cl)CC(c2ccc(C(F)(F)F)cc2)C1 (stereo not drawn)
inactive: [1] 1 | [2] 0.988 | S. cerevisiae deletion strains, locus YCL061C, strain MRC1, stronger effect = lower value 1.01 | [3] 0.995 | [4] 1.03 | [5] 1.1 | [6] 1.03 | [7] 1.01 | [8] 0.987 | [9] 0.975 | [10] 1.01 | [11] 1.02 | [12] 0.983 | [13] 0.936 | [14] 0.986 | [15] 1.06 | [16] 0.94 | [17] 1.04 | [18] 1.01 | [19] 0.989 | [20] 1.01 | S. cerevisiae deletion strains, locus YNL128W, strain TEP1, stronger effect = lower value 0.987 | [21] 0.992 | [22] 0.985 | [23] 0.991 | [24] 1.02 | [25] 1.14 | [26] 1.02 | [27] 1.03 | S. cerevisiae strains, strain wild type, stronger effect = lower value 0.971
